A selection: hits, their analogues and other compounds. The true share with any hit is near 19%.
Giardia kill = Small Molecules that selectively kill Giardia lamblia: qHTS; Giardia lamblia trophozoite viability; activity change, % at 7.66 µM, hits read low; 340,000 compounds, 0.15% hits; in the data active = activity change below about -80%; inconclusive = between about -30% and that limit;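 note: parasites exposed to compound for two days anaerobically before the ATP read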
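Trophozoites 100 cells/well + cpd; 48 hrs, 37 deg C, anaerobic. ATPLite 1-Step added, 15-30 min RT, luminescence read (ATP-based viability).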
ELG1 DNA repair = qHTS screen for small molecules that inhibit ELG1-dependent DNA repair in human embryonic kidney (HEK293T) cells expressing luciferase-tagged ELG1. HEK293T ELG1-luciferase reporter, luminescence, 16 h; DNA damage induced by 5-fluorouridine. AID 504467, 2011. 330,000 compounds, 2.3% hits. Potency, µM (highest dose often 46.1 µM), most hits filed as inhibitors; note: nearly all actives have a fitted effect of over 55% in size
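Step one: seed 2,000 cells per well. Step two: pin-transfer compound or DMSO alongside 5-fluorouridine. Step three: incubate 16 hr, 37 °C, 5% CO2. Step four: add ONE-Glo, wait 30 min, read luminescence.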
DT40 TDP1 CPT = qHTS for Inhibitors of human tyrosyl-DNA phosphodiesterase 1 (TDP1): qHTS in cells in presence of CPT; 420,000 compounds, 12% hits; chicken DT40 Tdp1-/-;hTDP1 cells + 20 nM CPT, ATP luminescence, 48 h; AID 686979, 2013; Potency, µM (top dose mostly 46.2 µM), usual class: inhibitors; note: nearly all actives have a fitted effect of over 55% in size
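Chicken DT40 Tdp1-/- cells complemented with human TDP1, 400 cells/well, exposed to compounds plus 20 nM camptothecin for at least 48 h at 37 C; viability read as ATP content by CellTiter-Glo luminescence.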
DT40 TDP1 no CPT = qHTS for Inhibitors of human tyrosyl-DNA phosphodiesterase 1 (TDP1): qHTS in cells in absence of CPT. DT40 Tdp1-/- hTDP1 cells, no CPT, ATP luminescence, 48 h. 420,000 compounds, 15% hits. Potency, µM (doses to about 46.2 µM), hits mostly inhibitors; note: nearly all actives have a fitted effect of over 55% in size
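Growth of hTDP1-complemented DT40 Tdp1-knockout cells is measured by ATP luminescence after at least 48 hr compound exposure at 37 °C, with DMSO substituting for the 20 nM CPT used in the parallel screen.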
IL1B secr inh = qHTS for Inhibitors of Inflammasome Signaling: IL-1-beta AlphaLISA Primary Screen; THP-1 LPS/ATP IL-1B secretion, AlphaLISA, 16 h; active compounds read low; activity change, % at 57.5 µM; 360,000 compounds, 4.7% hits; in the data active = activity change below about -50%; inconclusive = mostly about -30% to -49%
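Secreted IL-1B measured by AlphaLISA bead assay after 16 h compound exposure of THP-1 cells; compounds (final up to 57.5 uM) added 1 h before LPS (250 ng/mL) and ATP (1.25 mM) stimulation; lower signal means less secretion.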
TDP1 block = qHTS Assay for Inhibitors of Tyrosyl-DNA Phosphodiesterase (TDP1); Tyrosyl-DNA phosphodiesterase 1 (Homo sapiens), Q9NUW8; recombinant TDP1, AlphaScreen DNA substrate cleavage; Potency, µM (top dose mostly 130 µM), most hits filed as inhibitors; 350,000 compounds, 0.28% hits; note: nearly all actives have a fitted effect of over 40% in size
Target sequence (Q9NUW8 whole entry, looked up): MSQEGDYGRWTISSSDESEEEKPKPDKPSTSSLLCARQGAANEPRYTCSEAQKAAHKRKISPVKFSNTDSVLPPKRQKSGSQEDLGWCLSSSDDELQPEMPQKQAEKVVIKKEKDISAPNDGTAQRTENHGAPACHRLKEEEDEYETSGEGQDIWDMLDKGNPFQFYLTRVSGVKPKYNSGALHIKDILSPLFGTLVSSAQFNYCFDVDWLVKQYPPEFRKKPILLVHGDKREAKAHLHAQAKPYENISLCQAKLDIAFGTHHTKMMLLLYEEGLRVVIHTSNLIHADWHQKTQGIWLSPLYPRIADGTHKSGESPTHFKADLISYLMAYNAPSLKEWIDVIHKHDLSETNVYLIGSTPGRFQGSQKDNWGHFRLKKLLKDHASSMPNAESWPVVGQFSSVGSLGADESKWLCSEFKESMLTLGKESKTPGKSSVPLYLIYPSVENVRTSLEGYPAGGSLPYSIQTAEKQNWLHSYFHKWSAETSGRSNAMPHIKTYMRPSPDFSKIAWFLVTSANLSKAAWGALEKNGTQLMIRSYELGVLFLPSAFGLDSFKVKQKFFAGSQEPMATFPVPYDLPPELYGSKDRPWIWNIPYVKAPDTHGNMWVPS
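Enzyme-compound mixtures sat 15 min at room temperature, followed by a 5 min reaction with 15 nM final substrate and 10 min with AlphaScreen beads. Recombinant human Tdp1 was used at 1 nM final.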
Numbers stand for hits; - = inactive; ? = inconclusive; . = no result given; [ ] = remark or other dose. Unless noted, calls come from the whole dose curve; as a rule, active = well fitted curve in the direction sought with a large enough effect; inconclusive = small, poorly fitted or top-dose-only effect, or another doubt; inactive = no such curve, though single readings can be large; an effect the other way counts as inactive or inconclusive.

SMILES	Giardia kill	ELG1 DNA repair	DT40 TDP1 CPT	DT40 TDP1 no CPT	IL1B secr inh	TDP1 block
COc1ccc(Cl)cc1NC(=S)NCCC(c1ccccc1)c1ccccc1	-	-	23µM	23µM	-	-
O=C(Nc1nnc(-c2cccnc2)o1)c1cccc(Cl)c1	-	16µM	23µM	16µM	-	-
COc1cccc(CNc2ncnc3sc(C(=O)N4CC5CCC4C5)c(C)c23)c1OC (stereo not given)	.	.	-[9.04 µM]	-	.	.
O=C(CSc1nnc(COc2ccc(Br)cc2)o1)NC1CCCCC1	-	-	-	-	-	.
O=C(Cc1c(Cl)cccc1Cl)OCC(=O)N1CCOCC1	-	?	-	-	-	-
O=C(Nc1cccc(-c2cc3ccccc3oc2=O)c1)c1ccc(Br)o1	-	?	?	?	-	-
CCc1c(C#N)c(SCCC(=O)Nc2cccc(OC)c2)nc2c1C(=O)CC(C)(C)C2	-	-	?	16µM	-	-
O=C(Cn1c(-c2cccs2)cc2cc(F)ccc21)N1CCN(c2ccccc2)CC1	.	.	?	?	.	-
CC(=O)c1ccc2c3c(cccc13)CC2	-	-	-	-	-	-
COc1ccccc1NS(=O)(=O)c1cc(N=N/C(C(=O)Nc2ccc(Cl)cc2)=C(/C)O)ccc1C	-	-	-	-	-	-
COC(=O)c1sccc1S(=O)(=O)N(CC(=O)Nc1ccccc1)c1ccccc1	.	.	-	?	.	-
COC(=O)NC(/C=C/c1ccccc1)C(C(C)=O)C(=O)OC (stereo not given)	.	.	.	.	.	-
O=C(CN1CCN(c2cccc(C(F)(F)F)c2)CC1)Nc1cccc(C(F)(F)F)c1	-	-	-	-	-	-
CC(C)c1ccc2[nH]c3c(c2c1)[C@@H]1CCN2C(=O)CCC[C@H](C3)[C@H]12	-	?	18µM	15µM	-	.
CCCCn1c(N)c(N(CCC(C)C)C(=O)c2ccc([N+](=O)[O-])s2)c(=O)[nH]c1=O	-	-	23µM	?	-	-
CCCCn1nnnc1C(c1cc2ccccc2o1)N(C)CCc1ccccc1 (stereo not given)	.	.	?	21µM	-	.
Cc1ccc(OCc2cn3cccnc3n2)cc1	-	?	-	-	-	-
CN(C)c1nc(N)nc2c1ncn2C1OC(CO)CC1O (stereo not given)	.	.	?	?	-	.
Cc1ccc(C(=O)CC(=O)COc2ccc(Cl)cc2)cc1	-	?	?	15µM	-	-
COc1ccc(-c2noc(CCC(=O)Nc3cccc(C(=O)NC4CC4)c3)n2)cc1OC	.	.	?	?	-53	.
COC(=O)c1ccc(N2CCN(C)CC2)c(NC(=O)c2cccnc2)c1	-	-	-	-	-	-
CC(=O)C1=C(c2cccc([N+](=O)[O-])c2)N(C(C)=O)n2c(C)nnc2S1	-	?	4.61µM	1.84µM	-97.6	-
Cc1ccc(Cl)cc1N1CCN(CCCNC(=O)c2ccc3nc(N4CCCCC4)sc3c2)CC1	.	.	20.6µM	11.6µM	.	-
CO[C@@H]1COC(=O)[C@H]2CCCN2C(=O)C/C=C\[C@@H](C)[C@H](OC)COC(=O)[C@H]2CCCN2C(=O)C/C=C\[C@H]1C	.	.	.	.	.	-[21 µM]
COc1cccc(-c2cncnc2NCc2cccnc2)c1	.	.	-	-	.	.
SMILES	Giardia kill	ELG1 DNA repair	DT40 TDP1 CPT	DT40 TDP1 no CPT	IL1B secr inh	TDP1 block
O=C1CCc2cc(S(=O)(=O)Nc3ccc(Cl)c(Cl)c3)ccc2N1	.	.	.	.	.	-
CC1CCN(C(=O)CN2C(=O)NC3(CCC(C)CC3)C2=O)CC1 (stereo not given)	-	-	-	-	-	-
CCN(CC)CCCNC(=O)c1ccc2nc(N3CCCCC3)sc2c1	.	.	?	?	.	-
CCCn1c(=O)c2c(nc3n2CCCN3CCc2ccccc2)n(C)c1=O	-	?	?	?	-	.
CN1CCN(S(=O)(=O)c2ccc(SCCOc3ccc(Cl)cc3)nc2)CC1	-	-	-	16.4µM	?	-
O=c1c2ccccc2nc2n1CCCCC2	-	-	-	-	-	-
c1ccc(CNc2nc(-c3cccnc3)nc3ccccc23)cc1	-	?	?	?	-	.
COc1cc(/C=N/N2CCCCC2)cc(OC)c1O	-	-	18µM	18µM	-	.
Cc1c(Cl)cccc1NC(=O)C(=O)NCC(c1cccnc1)N1CCN(c2ccccc2)CC1 (stereo not given)	.	.	16.4µM	20.6µM	.	-
Cc1cc(Nc2ccc(Cl)cc2)nc(NCc2ccccc2)n1	-	-	7.31µM	8.2µM	?	-
CCC(=O)C(C(=O)OC)[C@H](CCc1ccccc1)NC(=O)OC (stereo not given in full)	.	.	.	.	.	-
COc1cc(OC)cc(C(=O)Nc2nc(CC(=O)NCc3ccc(F)cc3)cs2)c1	-	?	11.6µM	8.2µM	-	-
CCN(CC)S(=O)(=O)c1ccc2c(c1)nc(CN(C)C(=O)Nc1cccc(Cl)c1)n2C	.	.	?	?	.	-
CO/N=C\CC(=O)Nc1ccc(Oc2ccccc2)cc1	-	-	1.46µM	1.3µM	-	-
O=C1N(Cc2cccc(Cl)c2)C[C@@H]2C[C@@H](c3ccc4nonc4c3)N3CCC[C@@]123	-	?	?	18µM	-	-

High-throughput results as filed in PubChem.
